Assay results taken from PubChem BioAssay (NCATS).
Where “and” joins values, the source holds several entries; their conditions need not be identical. Equal values may be shown once. Records with an inconclusive call do not appear. Calls of active or inactive are those of the source. Unless noted, how the calls were made is not given here.

Experiments:
[1] = qHTS profiling for inhibitors of Plasmodium falciparum (3D7) proliferation (AID 743322);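 further: infected erythrocytes exposed to compound for 72 h before lysis; 100% = DMSO vehicle wells and 0% = 0.29 µM artemisinin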; settings: P. falciparum 3D7 proliferation; at 28.7 µM (top of the series) unless noted
Procedure, shortened: (§1)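 Parasite DNA was quantified by SYBR Green I fluorescence (ex 485, em 535 nm) after overnight lysis in saponin/Triton buffer at room temperature. Cultures at 0.3% parasitemia and 2.5% hematocrit were first exposed to compound for 72 h at 37 C; signals were normalised to artemisinin (0.29 uM) and vehicle wells.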

[2] = qHTS profiling for inhibitors of Plasmodium falciparum (DD2) proliferation (AID 743323); settings: lower = more inhibition; at 28.7 µM (top of the series) unless noted
Procedure, shortened: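 P. falciparum Dd2-infected erythrocytes (0.3% parasitemia, 2.5% hematocrit) exposed 72 h at 37 C, 5% CO2. Lysis with SYBR Green, overnight at room temperature, fluorescence 485/535 nm; normalized to 0.29 uM artemisinin and DMSO.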

[3] = qHTS profiling for inhibitors of Plasmodium falciparum (HB3) proliferation (AID 743324; active means well fitted curve in the direction sought with a large enough effect; an effect the other way counts as inactive or inconclusive;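 further: 100% = DMSO vehicle wells and 0% = artemisinin-treated control wells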); settings: Plasmodium falciparum HB3 blood-stage proliferation; at 28.7 µM (top of the series) unless noted
Procedure, shortened: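 SYBR Green fluorescence (485 ex/535 em) of lysed cultures, incubated overnight at room temperature in the dark, quantifies parasite DNA. Infected erythrocytes at 0.3% parasitemia and 2.5% hematocrit were exposed 72 h; values normalized to DMSO and 0.29 uM artemisinin controls.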

[4] = qHTS profiling of the MIPE4 collection as inhibitors of Plasmodium falciparum (3D7) proliferation (AID 743344);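 further: scaled between DMSO vehicle wells and 0.29 µM artemisinin as full inhibition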; settings: P. falciparum 3D7 in erythrocytes, SYBR Green DNA fluorescence, 72 h; at 28.5 µM (top of the series) unless noted
Procedure, shortened: as §1

[5] = qHTS profiling of the MIPE4 collection as inhibitors of Plasmodium falciparum (DD2) proliferation (Rep 2) (AID 743346); settings: P. falciparum Dd2 in erythrocytes, SYBR Green DNA, 72 h; at 28.5 µM (top of the series) unless noted
Procedure, shortened: as §1

[6] = qHTS profiling of the MIPE4 collection as inhibitors of Plasmodium falciparum (HB3) proliferation (AID 743347);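 further: plate controls were DMSO vehicle wells for no effect and artemisinin wells for full effect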; settings: P. falciparum HB3 in erythrocytes, SYBR Green DNA, 72 h; at 28.5 µM (top of the series) unless noted
Procedure, shortened: as §1

[7] = Cell Proliferation Assay Versus the ED40515 IL2 Independent ATL cell lines (AID 1053194; calls by dose curve); settings: ED40515 IL2-independent ATL cells
Procedure, shortened: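 CellTiter-Glo luminescence, read after 15 min at RT, gave viability of IL-2-free ED40515 cells (1000/well, RPMI plus 5% FBS) following 48 h drug exposure at 37C. Control wells held DMSO or 9.2 uM bortezomib.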

[8] = Cell Proliferation Assay Versus the ED40515 IL2 Dependent ATL cell lines (AID 1053195; calls by dose curve); settings: ED40515 IL2-dependent ATL cells
Procedure, shortened: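 CellTiter-Glo luminescence (15 min, RT) measured viability after 48 hours at 37C; cells were ED40515 +IL2, 1000/well, in phenol red-free RPMI with 5% FBS. Controls: DMSO and 9.2 uM bortezomib.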

[9] = qHTS for Activators of Parkin Expression: LOPAC Validation Assay (NLuc Reporter) (AID 720572; active means well fitted curve in the direction sought with a large enough effect; an effect the other way counts as inactive or inconclusive;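 further: 0% = DMSO and 100% = positive control compound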)
Procedure, shortened: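 Cells harboring the Parkin-promoter coincidence reporter were treated for 24 h at seven concentrations. NLuc output was measured sequentially after the FLuc channel and scaled between DMSO and positive control values.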

[10] = qHTS for Activators of Parkin Expression: LOPAC Validation Assay (FLuc Reporter) (AID 720573; active means well fitted curve in the direction sought with a large enough effect; an effect the other way counts as inactive or inconclusive;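 further: 0% = DMSO and 100% = positive control compounds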)
Procedure, shortened: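 FLuc signal from Parkin-promoter coincidence reporter neuronal cells, normalized to DMSO and positive control (100%). Cells (1,500/well) pre-incubated 24 h, then exposed to LOPAC compounds in 7-point dose response for 24 h at 37 C, 5% CO2.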

[11] = target: T1, Hexokinase-4 (Homo sapiens) + Glucokinase regulatory protein (Homo sapiens) (UniProt P35557+Q14397); assay: qHTS assay for inhibitors of recombinant human GCK-GKRP interaction: Diaphorase-coupled assay (AID 743205; active means well fitted curve in the direction sought with a large enough effect; an effect the other way counts as inactive or inconclusive)
T1 sequence (P35557 whole entry, looked up): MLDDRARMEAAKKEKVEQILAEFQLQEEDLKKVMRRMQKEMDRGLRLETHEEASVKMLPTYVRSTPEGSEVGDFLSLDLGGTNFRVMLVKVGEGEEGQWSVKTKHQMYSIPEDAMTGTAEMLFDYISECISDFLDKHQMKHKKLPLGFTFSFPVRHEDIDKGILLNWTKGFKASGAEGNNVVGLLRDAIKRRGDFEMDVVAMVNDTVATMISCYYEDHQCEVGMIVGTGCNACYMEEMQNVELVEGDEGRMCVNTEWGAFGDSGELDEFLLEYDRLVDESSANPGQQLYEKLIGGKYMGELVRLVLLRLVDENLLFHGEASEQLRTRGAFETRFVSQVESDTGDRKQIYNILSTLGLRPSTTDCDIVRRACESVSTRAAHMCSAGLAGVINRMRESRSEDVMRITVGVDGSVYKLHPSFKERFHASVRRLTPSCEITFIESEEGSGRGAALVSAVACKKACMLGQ
T1 sequence (Q14397 whole entry, looked up): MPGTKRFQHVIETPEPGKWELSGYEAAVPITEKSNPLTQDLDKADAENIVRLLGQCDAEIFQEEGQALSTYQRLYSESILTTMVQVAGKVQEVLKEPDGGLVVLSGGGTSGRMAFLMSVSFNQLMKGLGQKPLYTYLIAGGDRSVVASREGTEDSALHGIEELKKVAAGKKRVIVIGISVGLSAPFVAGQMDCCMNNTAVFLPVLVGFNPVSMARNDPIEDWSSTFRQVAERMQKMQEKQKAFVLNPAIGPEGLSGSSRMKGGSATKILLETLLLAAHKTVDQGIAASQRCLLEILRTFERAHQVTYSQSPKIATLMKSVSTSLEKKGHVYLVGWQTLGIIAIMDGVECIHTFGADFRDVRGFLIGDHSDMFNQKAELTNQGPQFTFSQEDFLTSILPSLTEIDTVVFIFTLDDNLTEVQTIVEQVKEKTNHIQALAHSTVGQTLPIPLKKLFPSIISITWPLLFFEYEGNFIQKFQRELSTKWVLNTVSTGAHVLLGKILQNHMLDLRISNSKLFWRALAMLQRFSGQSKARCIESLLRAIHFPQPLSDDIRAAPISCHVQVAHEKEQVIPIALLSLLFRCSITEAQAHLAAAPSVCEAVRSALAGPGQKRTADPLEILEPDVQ
Procedure, shortened: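 A kinetic fluorescence read (Ex 525/Em 590 nm, every minute for 30 minutes) tracked resorufin from a G6PDH-diaphorase coupled GCK reaction. It contained 10 nM GST-GCK, 10 nM FLAG-GKRP, 5 mM glucose, 0.4 mM ATP in Hepes pH 7.6. Normalized to with/without-enzyme DMSO controls.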

[12] = target: T1, Hexokinase-4 (Homo sapiens) + Glucokinase regulatory protein (Homo sapiens); assay: qHTS assay for inhibitors of recombinant human GCK-GKRP interaction: ADP-Glo assay (AID 743206; active means well fitted curve in the direction sought with a large enough effect; an effect the other way counts as inactive or inconclusive;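 further: plate controls were DMSO plus enzyme for no effect and no enzyme for full effect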)
Procedure, shortened: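 Pin-transferred compounds meet a 15 nM GST-GCK/15 nM FLAG-GKRP/2 uM S6P mix (dispense concentrations). ATP is then added to 0.4 mM final with 5 mM glucose, and the reaction runs 60 min at room temperature. ADP is quantified luminescently.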

[13] = target: T1, Hexokinase-4 (Homo sapiens) + Glucokinase regulatory protein (Homo sapiens); assay: qHTS assay for inhibitors of recombinant human GCK-GKRP interaction: HTRF assay (AID 743207; active means well fitted curve in the direction sought with a large enough effect; an effect the other way counts as inactive or inconclusive;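 further: 0% = DMSO with GCK present and -100% = DMSO wells lacking GCK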)
Procedure, shortened: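 After 60 min equilibration at room temperature with anti-FLAG XL665 and anti-GST antibodies, FRET ratio (665/615 nm, excitation 320 nm) was read. Proteins: GST-GCK and FLAG-GKRP, each 5 nM, plus 2 uM S6P, pH 7.1 buffer; GCK-free wells define minimum signal.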

[14] = qHTS Assay for Identifying Gametocytocidal Compounds (AID 743244; active means well fitted curve in the direction sought with a large enough effect; an effect the other way counts as inactive or inconclusive; further: potency means the concentration at half of the fitted maximal effect;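 on max response: on the % scale 0 is the no-effect control and ±100 the full control effect; actives lower the fluorescent signal which means gametocytes are killed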); settings: P. falciparum 3D7 stage III-V gametocytes, alamarBlue, 72 h; max response: stronger effect = lower value
Procedure, shortened: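 In this qHTS viability screen, late-stage 3D7 gametocytes are incubated with compound for 72 h, then with alamarBlue for 24 h; reduced resorufin fluorescence marks killing.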

[15] = qHTS profiling of the MIPE4 collection as inhibitors of Plasmodium falciparum (DD2) proliferation (AID 743345); settings: P. falciparum Dd2 in erythrocytes, SYBR Green DNA, 72 h; at 28.5 µM (top of the series) unless noted
Procedure, shortened: as §1

SMILES	remaining parasite growth % (stronger effect = lower value) [1]	activity, percent of control [2]	remaining proliferation (% of control), lower = more inhibition [3]	parasite growth, % of DMSO control [4] [%]	parasite growth, % of control (lower = inhibition) [5] [%]	growth, % of control [6] [%]	Potency [7]	Potency [8]	Potency [9]	outcome [10]	outcome [11]	outcome [12]	outcome [13]	Potency [14]	parasite growth remaining, % of DMSO control (lower = more inhibition) [15] [%]	max response [14]
NC(=O)c1ccc(I)c([N+](=O)[O-])c1	93.8%	92.6%	77.5%	71.2	90.7	96	16.6 µM (active)	37.2 µM (active)								
OC(CN1CCC(Cc2ccc(F)cc2)CC1)c1ccc(Cl)cc1 (stereo unspecified)		1.06% and 4.92%		9.22	19.9	46.6	26.4 µM (active)		inactive	inactive	inactive	inactive	inactive	7.43 µM (active)	8.62	
CO[C@@H]1[C@H](N(C)C(=O)c2ccccc2)C[C@H]2O[C@]1(C)n1c3ccccc3c3c4c(c5c6ccccc6n2c5c31)C(=O)NC4							0.743 µM (active)							5.9 µM (active)		
CC(C)OC(=O)C1=CN(C(=O)c2ccc(F)c(F)c2)CC(C)(C)c2c1[nH]c1ccccc21		36.4%	29.3%	51.5	66.4	46.5	11.8 µM (active)									18.7% (inactive)
c1ccc(-c2nn3c(c2-c2ccnc4cc(OCCN5CCOCC5)ccc24)CCC3)nc1	81.9%	81.5%	50.9%	25.6	58.7	17.9	26.4 µM (active)									-4.63% (inactive)
O=C(c1cc(Cc2n[nH]c(=O)c3ccccc23)ccc1F)N1CCN(C(=O)C2CC2)CC1	88.8% and 97.4%	97.9% and 99.7%	57.9% and 59.4%		44.7	35.9	16.6 µM (active)	16.6 µM (active)							92.7	10.8% (inactive)
OC[C@H](Cc1ccccc1)Nc1nc(Oc2ccc3c(c2)CCC3)nc2c1ncn2Cc1ccc(-c2ccccc2)cc1	6.42%	5.17%	-0.578%	33.7	27	68.3	4.69 µM (active)								44.8	-2.93% (inactive)
COc1ccc(C2=N[C@H](c3ccc(Cl)cc3)[C@H](c3ccc(Cl)cc3)N2C(=O)N2CCNC(=O)C2)c(OC(C)C)c1	52.3%	50.5%	23.2%		11.8	12.4	33.2 µM (active)	20.9 µM (active)							54.6	18.2% (inactive)
CCOc1cc(C(=O)Nc2ccc(Cl)c(-c3nc4ccccc4[nH]3)c2)cc(OCC)c1OCC	1.56%	15.9%	0.587%	5.5	17	7.25	18.7 µM (active)								58.5	-21.5% (inactive)
C[C@@H]1CN(Cc2ccc(F)cc2)[C@@H](C)CN1C(=O)c1cc2c(C(=O)C(=O)N(C)C)cn(C)c2cc1Cl	69.2%	79.8%	52.3%	49.5	48.6	47.5	37.2 µM (active)	16.6 µM (active)							83.2	12.3% (inactive)
CCCS(=O)(=O)Nc1ccc(F)c(C(=O)c2c[nH]c3ncc(Cl)cc23)c1F		83.1%	55.7%	51.6	80.8	71.8	13.2 µM (active)	16.6 µM (active)							77.2	35.4% (inactive)
COc1ccc(CCN2CCN(CCCc3ccccc3)CC2)cc1OC	9.47%	65.7%		28.6	30	21.1	7.43 µM (active)									-5.52% (inactive)
CC1(C)CNc2cc(NC(=O)c3cccnc3NCc3ccncc3)ccc21		68.6%	5.63%		42.2	30.1	33.2 µM (active)								86.3	-7.52% (inactive)
Cn1c(=O)c(F)c(Nc2ccc(I)cc2F)c2c(=O)n(C[C@@H](O)CO)cnc21	83.3%	71.7%	68.4%	12.8	24.5	7.31	26.4 µM (active)								86.9	-1.37% (inactive)
COc1ccc2c3n(c(=NC(=O)c4cccnc4)nc2c1OC)CCN3	0.12%	12.2%	1.47%	5.7	7.17	3.38	23.5 µM (active)	4.18 µM (active)								-25% (inactive)
CCOC(=O)N[C@@H]1CC[C@@H]2[C@@H](C1)C[C@H]1C(=O)O[C@H](C)[C@H]1[C@@H]2C=Cc1ccc(-c2cccc(F)c2)cn1		7.47%	0.902%		22	5.21	16.6 µM (active)								45	-4.74% (inactive)
O=S(=O)(N=Cc1c(O)ccc2ccccc12)c1cccs1	85.7%	92.2%	82.6%	75.2	63.3	63.2	26.4 µM (active)	20.9 µM (active)							91.9	-5.04% (inactive)
C[C@@H]1C[C@H]2[C@@H]3CCC4=CC(=O)C=C[C@]4(C)C3(F)[C@@H](O)C[C@]2(C)[C@@]1(O)C(=O)CO (stereo partly specified)	109%	95.7%	85.9%	71.2	146	95.5	20.9 µM (active)	2.64 µM (active)							96	2.96% (inactive)
COc1nc(-c2ccc3c(c2)OCO3)n(-c2ccc(NC(=O)CSc3ccccc3)cc2)n1	96.2%	95.9%	94.2%	51.6	61.9	82	23.5 µM (active)	20.9 µM (active)							86.8	6.75% (inactive)
